Assay results as given in PubChem BioAssay (NCI).
About 83,000 compounds went through this panel and 20% of them were active in at least one assay; those are over-represented in the sample as a whole.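 Cell lines were cultured in 96-well plates, exposed to a single compound concentration, and assessed for percent growth 48 hours later.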 A number with no mark means an inactive call. Active and inactive are the calls of the source. The calls were made as follows: active = growth percent below 10; inactive = the rest.

The compounds below were run on HL-60(TB) leukemia (assay: NCI-60 one-dose screen, 48 h (100 = growth as untreated, 0 = no growth, -100 = all killed)). Settings: 10 µM unless noted.

Row | SMILES | growth
1 | CC[C@H](Nc1nc(N)nc(N)c1Cl)c1nc2cccc(NCc3ccc(C(=O)NO)cc3)c2c(=O)n1-c1ccccc1 | -34.7% (active)
2 | Cc1ccc(Nc2nc(-c3cc(O)c(C)c(C)c3O)cs2)cc1 | 9.51% (active)
3 | COc1cccc(-c2nc3sccn3c2-c2ccnc(NCCNC(=O)Nc3cccc(C(F)(F)F)c3)n2)c1 | 62.8%
